# Records with an inconclusive call do not appear. A call without a number means that no potency is given here. Calls of active or inactive are those of the source. Calls follow the shape of the full dose curve.
# Legend:
# [1] = biological target: Acetylcholinesterase (Homo sapiens) (UniProt P22303); assay: Acetylcholinesterase (AChE) small molecule antagonists: enzyme-based qHTS assay (AID 1347397); conditions: Potency: AChE enzyme activity inhibition; outcome: AChE enzyme activity inhibition; also: nearly all actives have a fitted effect of over 55% in size; also: potency is read from the fitted curve at half-maximal effect
# Chain of Acetylcholinesterase (Homo sapiens) (P22303 whole entry, looked up): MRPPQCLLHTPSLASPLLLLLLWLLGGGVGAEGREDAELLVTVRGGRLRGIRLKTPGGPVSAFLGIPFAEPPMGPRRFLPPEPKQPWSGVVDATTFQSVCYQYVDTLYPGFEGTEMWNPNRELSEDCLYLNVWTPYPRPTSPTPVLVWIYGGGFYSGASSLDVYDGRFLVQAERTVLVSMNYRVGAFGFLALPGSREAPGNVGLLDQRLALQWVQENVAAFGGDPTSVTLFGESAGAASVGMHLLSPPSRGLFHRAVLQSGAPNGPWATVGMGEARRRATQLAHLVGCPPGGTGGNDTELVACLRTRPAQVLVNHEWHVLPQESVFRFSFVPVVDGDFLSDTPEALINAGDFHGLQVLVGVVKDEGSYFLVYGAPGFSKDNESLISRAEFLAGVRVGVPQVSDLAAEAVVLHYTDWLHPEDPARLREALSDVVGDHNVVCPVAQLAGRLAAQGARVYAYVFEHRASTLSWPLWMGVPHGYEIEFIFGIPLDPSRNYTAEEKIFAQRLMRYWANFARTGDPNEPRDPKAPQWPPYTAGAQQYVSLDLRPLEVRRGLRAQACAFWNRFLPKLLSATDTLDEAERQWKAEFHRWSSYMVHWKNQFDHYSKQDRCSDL
# Method in brief: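 First, recombinant human AChE (50 mU/mL as dispensed) received test compound or DMSO. Second, plates stood 30 min at room temperature. Third, DTNB and acetylthiocholine were added, followed by 10 min at room temperature and colorimetric detection.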
# [2] = biological target: Acetylcholinesterase (Homo sapiens) (UniProt P22303); assay: Acetylcholinesterase (AChE) small molecule antagonists: fluorescence cell-based qHTS assay (AID 1347398); conditions: Potency: AChE activity; outcome: AChE activity; also: nearly all actives have a fitted effect of over 50% in size; also: potency is read from the fitted curve at half-maximal effect
# Method in brief: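 Homogeneous quantitative HTS format. SH-SY5Y cells seeded at 2,000 per well settle overnight at 37 C. Compound pretreatment runs 30 min (37 C, 5% CO2); substrate/probe mix then reacts 40 min at RT before reading 490/520 nm.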
# [3] = biological target: Acetylcholinesterase (Homo sapiens) (UniProt P22303); assay: Acetylcholinesterase (AChE) small molecule antagonists: enzyme-based qHTS assay with human liver microsomes (AID 1347399); conditions: Potency: qHTS inhibition; outcome: qHTS inhibition; also: nearly all actives have a fitted effect of over 60% in size
# Method in brief: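 Recombinant human AChE (50 mU/mL in the enzyme mix) and human liver microsomes (0.25 mg/mL final) were preincubated with compound and NADPH (0.25 mg/mL final) for 30 min at 37 C. Acetylthiocholine/DTNB was then added; thiocholine was read colorimetrically after 10 min at room temperature.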
# [4] = biological target: Acetylcholinesterase (Homo sapiens) (UniProt P22303); assay: Acetylcholinesterase (AChE) small molecule antagonists: colormetric cell-based qHTS assay (AID 1347395); also: nearly all actives have a fitted effect of over 30% in size
# Method in brief: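 AChE inhibition read colorimetrically via DTNB–thiocholine in SH-SY5Y cells. Compound 30 min, substrate 90 min, both 37 C.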
SMILES,Potency [1],Potency [2],Potency [3],Potency [4]
NCCc1ccn[nH]1,inactive,inactive,inactive,
CCOC(C)OCC,inactive,inactive,inactive,
CCN1CCCC1CN (centres undefined),inactive,inactive,inactive,
CCCCOCC(C)OCC(C)O (centres undefined),57.8 µM (active),29 µM (active),inactive,
OCCOc1ccc(OCCO)cc1,inactive,inactive,inactive,
O=C(O)CCCCCCCCCC(=O)O,inactive,inactive,inactive,
Clc1cc(Cl)c(Cl)c(Cl)c1Cl,inactive,inactive,inactive,
CO[C@@]1(NC(=O)CSC[C@@H](N)C(=O)O)C(=O)N2C(C(=O)O)=C(CSc3nnnn3C)CS[C@@H]21,inactive,inactive,inactive,
CCCCCCCCCCCCCCCCCCO,inactive,inactive,inactive,
CC(=O)OC(C)OC(C)=O,inactive,inactive,inactive,
CC(=O)CC(C)(C)O,,,inactive,inactive
CN1CCCC1=O,inactive,inactive,inactive,
Nc1cccc(O)c1,inactive,inactive,inactive,
COc1ccc(C(=O)c2cccc(O)c2)c(OC)c1,inactive,inactive,inactive,
COC(=O)/C=C\C(=O)OC,inactive,inactive,inactive,
CCc1cccc(C)c1N(C(=O)CS(=O)(=O)O)C(C)COC (centres undefined),inactive,inactive,inactive,
Cn1c(=O)c2c(ncn2CC2OCCO2)n(C)c1=O,inactive,inactive,inactive,
CC(C)COC(=O)c1ccc(N)cc1,inactive,inactive,inactive,
Cc1ccccc1C(=O)Nc1ccc(C(=O)N2CCCC(O)c3cc(Cl)ccc32)c(C)c1 (centres undefined),inactive,inactive,inactive,

SMILES,Potency [1],Potency [2],Potency [3],Potency [4]
CCCCCCCC(=O)OC,,inactive,inactive,inactive
C=CC(=O)OCCCCCCCCCC,inactive,inactive,inactive,
CCCCNCC,inactive,inactive,inactive,
CN(C/C=C/C#CC(C)(C)C)Cc1cccc2ccccc12,inactive,inactive,inactive,
C=CCOCC(O)CCl (centres undefined),inactive,inactive,inactive,
C/C=C/C=C/CO,inactive,inactive,inactive,
N#CCc1ccc(Cl)cc1Cl,inactive,inactive,inactive,
C/C=C(/C(=C/C)c1ccc(O)cc1)c1ccc(O)cc1,inactive,inactive,inactive,
FC(F)(F)c1ccccc1Cl,inactive,inactive,inactive,
OC[C@H](Cc1cccc(O)c1)[C@H](CO)Cc1cccc(O)c1,inactive,inactive,,
CN1C(CCl)Nc2cc(Cl)c(S(N)(=O)=O)cc2S1(=O)=O (centres undefined),inactive,inactive,inactive,
C=C(C)C(=O)OCCCCCCOC(=O)C(=C)C,inactive,inactive,inactive,
Nc1nc(=S)c2[nH]cnc2[nH]1,inactive,inactive,inactive,
CC(C(=O)O)c1ccc(-c2ccccc2)c(F)c1 (centres undefined),inactive,inactive,inactive,
CCCCC(CC)COC(=O)COc1ccc(Cl)cc1C (centres undefined),inactive,inactive,inactive,
OCC1CC=CCC1 (centres undefined),inactive,inactive,inactive,
CCCCc1nc2cccnc2n1Cc1ccc(-c2ccccc2-c2nnn[nH]2)cc1,inactive,inactive,inactive,
Cc1ccc(C=O)cc1C,inactive,inactive,inactive,

# — PubChem BioAssay (Tox21)
